Mcl1-Noxa inh: disrupts binding of human Mcl-1 to Noxa peptide. Q07820. TR-FRET Mcl-1/Noxa peptide binding, 2 h. inhibition, % at 21.7 µM. 220,000 compounds, 1.5% hits. AID 1022;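 active = compounds that cut the protein-peptide binding signal by more than 50% relative to plate controls in a single-dose test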;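 note: His-tagged Mcl-1 with rhodamine Noxa BH3 peptide and terbium anti-His antibody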
Target sequence (Q07820 whole entry, looked up): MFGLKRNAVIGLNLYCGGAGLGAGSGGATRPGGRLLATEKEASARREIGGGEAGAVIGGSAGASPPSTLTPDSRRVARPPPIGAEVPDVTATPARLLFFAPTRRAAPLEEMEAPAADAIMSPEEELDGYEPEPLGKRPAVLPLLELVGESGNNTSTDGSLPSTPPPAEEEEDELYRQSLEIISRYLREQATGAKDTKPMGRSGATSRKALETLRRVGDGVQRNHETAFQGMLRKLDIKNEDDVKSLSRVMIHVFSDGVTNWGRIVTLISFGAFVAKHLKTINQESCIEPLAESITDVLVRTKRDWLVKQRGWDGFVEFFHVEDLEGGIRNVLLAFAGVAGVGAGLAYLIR
14-3-3 Bad PPI: disrupts binding of bovine 14-3-3 zeta to phospho-Bad peptide; TR-FRET 14-3-3zeta/Dy647-pBad peptide displacement, 1 h; inhibition, % at 21.7 µM; 220,000 compounds, 0.71% hits;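 active = inhibition above about 70%, limit read from the data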
Target sequence (P63103 whole entry, looked up): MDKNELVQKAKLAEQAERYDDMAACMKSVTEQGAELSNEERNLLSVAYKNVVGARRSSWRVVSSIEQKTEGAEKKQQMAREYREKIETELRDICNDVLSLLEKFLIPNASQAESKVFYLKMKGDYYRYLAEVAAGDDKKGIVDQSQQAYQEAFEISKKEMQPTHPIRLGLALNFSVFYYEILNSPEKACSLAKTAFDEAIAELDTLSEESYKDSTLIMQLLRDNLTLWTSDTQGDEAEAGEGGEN
Bim-Mcl-1: disrupts Bim peptide binding to human Mcl-1; 190,000 compounds, 0.1% hits; Bead-based flow cytometry, Bim peptide-Mcl-1 binding; Q07820; inhibition, % at 10 µM; in the data active = inhibition above about 40%
Mcl1 Bid PPI: Mcl-1/Bid interaction inhibition. Q07820. TR-FRET Mcl-1/Bid-Dy647 peptide binding, 1536-well. inhibition, % at 21.7 µM. 220,000 compounds, 0.97% hits;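 active = compounds that cut the binding signal by more than half at the single screening dose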;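 note: His-tagged Mcl-1 with europium anti-His antibody binding Bid BH3 peptide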
eIF4E 4G PPI: inhibitors of eIF4E and eIF4G interaction in translation initiation; P63073+Q04637; TR-FRET eIF4E-eIF4GI(517-606) binding, 2 h; inhibition, % at 21.7 µM; 220,000 compounds, 0.37% hits
p47phox inh: inhibitors of human p47phox binding; P14598; p47phox/p22phox peptide binding, fluorescence polarization, 2 h; inhibition, % at 24.7 µM; 220,000 compounds, 0.53% hits
Hits are given with their value. The list is not random: actives were taken first. Their share in the collection is about 3.3%.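 Rule for the calls, unless noted: active = inhibition above about 30% (limit read from the data); inactive = the rest.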

Results for Nc1nc2n(n1)C(c1ccco1)CC(c1ccccc1)N2 (centres undefined) ?
Mcl1-Noxa inh: inactive; 14-3-3 Bad PPI: inactive; Bim-Mcl-1: inactive; Mcl1 Bid PPI: inactive; eIF4E 4G PPI: inactive; p47phox inh: 46

How did O=C(N1CCOCC1)C12CC3CC(C1)CC(c1ccccc1)(C3)C2 do in these assays?
Mcl1-Noxa inh: inactive; 14-3-3 Bad PPI: inactive; Bim-Mcl-1: inactive; Mcl1 Bid PPI: inactive; eIF4E 4G PPI: inactive; p47phox inh: inactive

Results for Cc1cc([N+](=O)[O-])c(C)cc1-c1ccc(/C=N/NC(=O)Cn2nnnc2N)o1 ?
Mcl1-Noxa inh: 55; 14-3-3 Bad PPI: 88; Bim-Mcl-1: inactive; Mcl1 Bid PPI: 53; eIF4E 4G PPI: inactive; p47phox inh: inactive

What do the screens show for `CN(C)c1ccc(N=C/C=C2/N(C)c3ccccc3C2(C)C)cc1`?
Mcl1-Noxa inh: 64; 14-3-3 Bad PPI: inactive; Bim-Mcl-1: inactive; Mcl1 Bid PPI: inactive; eIF4E 4G PPI: inactive; p47phox inh: inactive

What do the screens show for `CCC(C)NCCOCCOc1ccc(C)cc1Br` (centres undefined)?
Mcl1-Noxa inh: inactive; 14-3-3 Bad PPI: inactive; Bim-Mcl-1: inactive; Mcl1 Bid PPI: inactive; eIF4E 4G PPI: inactive; p47phox inh: inactive

What do the screens show for `CCCCCCNC(=O)N[C@@H](C(=O)NCCC[C@H]1CN2C(=NC[C@@H]2Cc2ccccc2)N1CCc1cccc(OC)c1)C(C)C`?
Mcl1-Noxa inh: inactive; 14-3-3 Bad PPI: inactive; Mcl1 Bid PPI: inactive; eIF4E 4G PPI: 41; p47phox inh: 66

Results for O=C(/C(=N/N=C/c1ccc(O)c(O)c1O)c1ccccc1)c1ccccc1 ?
Mcl1-Noxa inh: 52; 14-3-3 Bad PPI: inactive; Bim-Mcl-1: inactive; Mcl1 Bid PPI: inactive; eIF4E 4G PPI: inactive; p47phox inh: inactive

How did Cc1ccc(CCNC(=O)CN(C)S(=O)(=O)c2ccc3c(c2)n(C)c(=O)c(=O)n3C)cc1 do in these assays?
Mcl1-Noxa inh: inactive; 14-3-3 Bad PPI: inactive; Mcl1 Bid PPI: inactive; eIF4E 4G PPI: inactive; p47phox inh: inactive

Results for Fc1ccccc1N1CCN(CC2CC3C=CC2C3)CC1 (centres undefined) ?
Mcl1-Noxa inh: inactive; 14-3-3 Bad PPI: inactive; Bim-Mcl-1: inactive; Mcl1 Bid PPI: inactive; eIF4E 4G PPI: inactive; p47phox inh: inactive

What do the screens show for `O=C(Nc1ccccc1-c1nc2ccccc2s1)C1=COCCO1`?
Mcl1-Noxa inh: inactive; 14-3-3 Bad PPI: inactive; Bim-Mcl-1: inactive; Mcl1 Bid PPI: inactive; eIF4E 4G PPI: inactive; p47phox inh: inactive

Results for CCOc1ccccc1CN(CCc1ccc2c(c1)OCO2)Cc1ccccn1 ?
Mcl1-Noxa inh: inactive; 14-3-3 Bad PPI: 72.2; Mcl1 Bid PPI: inactive; eIF4E 4G PPI: inactive; p47phox inh: inactive

How did CCC1(C)Cc2ccccc2/C(=C/C(=O)N2CCCCC2)N1 (centres undefined) do in these assays?
Mcl1-Noxa inh: inactive; 14-3-3 Bad PPI: 77.0; Bim-Mcl-1: inactive; Mcl1 Bid PPI: inactive; eIF4E 4G PPI: inactive; p47phox inh: inactive

Results for Cc1ccc2nc(SCC(=O)NCc3ccco3)c(C#N)cc2c1 ?
Mcl1-Noxa inh: inactive; 14-3-3 Bad PPI: inactive; Bim-Mcl-1: inactive; Mcl1 Bid PPI: inactive; eIF4E 4G PPI: inactive; p47phox inh: 33.2

What do the screens show for `Cc1cc(C)cc(NS(=O)(=O)c2ccc3c(c2)c(=O)n(C)c(=O)n3C)c1`?
Mcl1-Noxa inh: inactive; 14-3-3 Bad PPI: inactive; Bim-Mcl-1: inactive; Mcl1 Bid PPI: inactive; eIF4E 4G PPI: inactive; p47phox inh: inactive

What do the screens show for `CNC[C@H](O)c1ccc(O)c(O)c1`?
Mcl1-Noxa inh: inactive; 14-3-3 Bad PPI: inactive; Bim-Mcl-1: inactive; Mcl1 Bid PPI: inactive; eIF4E 4G PPI: inactive; p47phox inh: 51

Results for COC(=O)CNC(=O)C12CC3CC(C1)CC(c1ccc(C)cc1)(C3)C2 ?
Mcl1-Noxa inh: inactive; 14-3-3 Bad PPI: inactive; Bim-Mcl-1: inactive; Mcl1 Bid PPI: inactive; eIF4E 4G PPI: inactive; p47phox inh: inactive

Results for CCc1ccc(-n2c(C)n[nH]c2=S)cc1 ?
Mcl1-Noxa inh: inactive; 14-3-3 Bad PPI: inactive; Bim-Mcl-1: inactive; Mcl1 Bid PPI: inactive; eIF4E 4G PPI: inactive; p47phox inh: inactive

What do the screens show for `CCOC(=O)C(C(=O)OCC)c1cc(Br)c2noc3c2c1C(=O)c1ccccc1-3`?
Mcl1-Noxa inh: 57.0; 14-3-3 Bad PPI: inactive; Bim-Mcl-1: 42.0; Mcl1 Bid PPI: inactive; eIF4E 4G PPI: inactive; p47phox inh: inactive

Results for O=C(O)CSc1nc2ccccc2n1C1CCCCC1 ?
Mcl1-Noxa inh: inactive; 14-3-3 Bad PPI: 84.5; Bim-Mcl-1: inactive; Mcl1 Bid PPI: inactive; eIF4E 4G PPI: inactive; p47phox inh: inactive

What do the screens show for `O=C(O)c1csc(-c2ccc(Cl)cc2)n1`?
Mcl1-Noxa inh: inactive; 14-3-3 Bad PPI: inactive; Bim-Mcl-1: inactive; Mcl1 Bid PPI: inactive; eIF4E 4G PPI: inactive; p47phox inh: 65.0

What do the screens show for `CCOC(=O)C1CCN(c2nc(N)c3c(N)nc(SCC(=O)O)cc3c2C#N)CC1`?
Mcl1-Noxa inh: 77.2; 14-3-3 Bad PPI: inactive; Mcl1 Bid PPI: inactive; eIF4E 4G PPI: inactive; p47phox inh: inactive

Results for CCOc1ccc2nc(NC(=O)C3CCCN(S(=O)(=O)c4cccc5nonc45)C3)sc2c1 (centres undefined) ?
Mcl1-Noxa inh: inactive; 14-3-3 Bad PPI: inactive; Bim-Mcl-1: inactive; Mcl1 Bid PPI: 59.4; eIF4E 4G PPI: inactive; p47phox inh: inactive

How did Cc1ccc2cc(C#N)c(SCC(=O)NCc3ccco3)nc2c1 do in these assays?
Mcl1-Noxa inh: inactive; 14-3-3 Bad PPI: inactive; Bim-Mcl-1: inactive; Mcl1 Bid PPI: inactive; eIF4E 4G PPI: inactive; p47phox inh: inactive

What do the screens show for `CCc1nnc(NC(=O)CSc2nc(-c3ccc(F)cc3)cc(-c3ccccc3)c2C#N)s1`?
Mcl1-Noxa inh: inactive; 14-3-3 Bad PPI: inactive; Bim-Mcl-1: inactive; Mcl1 Bid PPI: 60; eIF4E 4G PPI: inactive; p47phox inh: inactive

What do the screens show for `O=C(NCCN1C(=O)S/C(=C\c2ccc(Cl)c(Cl)c2)C1=O)c1cnccn1`?
Mcl1-Noxa inh: 58.0; 14-3-3 Bad PPI: inactive; Bim-Mcl-1: inactive; Mcl1 Bid PPI: inactive; eIF4E 4G PPI: inactive; p47phox inh: inactive
